SMILES strings stand for the structures. Results filed as inconclusive are left out. Activity calls are given as the source filed them. Rule for the calls: active = hit-call score of the fitted dose curve at least 0.9, where 1 is the maximum; inconclusive = response in the unintended direction; inactive = score below 0.9.

Read-out in this test: organic anion transporter (SLCO1B1), SLCO1B1 (gene 10599)
The experiment in a line: CLD_SLCO1B1_6hr: CellzDirect (CLD) Gene Expression Assay for organic anion transporter (SLCO1B1) at 6 hours (AID 2283668).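 Note: active means mRNA induction above DMSO baseline.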 As to the method: CLD_6hr is a cell-based, multiplexed-readout assay that uses hepatocyte, a human liver primary cell, with measurements taken at 6 hours after chemical dosing in a 96-well plate.CLD_SLCO1B1_6hr is one of 16 assay component(s) measured or calculated from the CLD_6hr assay. It is designed to make measurements of mRNA induction, a form of inducible reporter, as detected with chemiluminescence signals by Quantitative Nuclease Protection Assay (qNPA) technology.Data from the assay component CLD_SLCO1B1_6hr was analyzed at the endpoint, CLD_SLCO1B1_6hr, in the positive analysis fitting direction relative to DMSO as the negative control and baseline of activity. Using a type of inducible reporter, gain-of-signal activity can be used to understand changes in the reporter gene as they relate to the gene SLCO1B1. Furthermore, this assay endpoint can be referred to as a primary readout. To generalize the intended target to other relatable targets, this assay endpoint is annotated to the transporter intended target family, where subfamily is organic anion transporter.
Human hepatocyte cultures were treated daily for two consecutive days with fresh dosing solutions containing appropriate concentrations of the 320 ToxCast chemicals (chemical identities were blinded to CellzDirect and other ToxCast collaborators), vehicle control (0.2% DMSO), and positive control inducers as summarized in Table 1. Due to the large number of treatment groups and chemicals examined, the ToxCast chemicals were divided into two groups (spanning two independent cultures of hepatocytes from separate donor preparations (Hu778: ToxCast plates 1 and 2; Hu776: ToxCast plates 3 and 4). Each preparation of human hepatocyte cultures was treated with respective vehicle control, medium only control, set of six positive controls/reference chemicals for the five hepatic receptor pathways, and a subset of eight of the ToxCast chemicals (indoxacarb, pyrithiobac-sodium, norflurazon, cyhalofop-butyl, methomyl, thiram, acetochlor, and propiconazole). These replicate data, coupled with internal replicates designed within the blinded ToxCast chemical library, provided additional data to evaluate interindividual differences between hepatocyte preparations and their potential impact on chemical profiles.Cell morphology and integrity were evaluated using phase-contrast microscopy as an indicator of hepatocyte cell health (Tyson & Green, 1987). Cultures for each treatment group (i.e., media, vehicle [0.2% DMSO], positive control inducers [multiple concentrations], and the ToxCast chemicals [multiple concentrations]) were observed and cell morphology was assessed relative to vehicle control cultures at each harvest time point (0, 6, 24, or 48 h). […] Images were evaluated at the conclusion of the study to assess changes in cell integrity and account for the effects of chemical exposure on uncharacteristic changes in concentration-dependent gene expression profiles. The results from these determinations of apparent cytotoxicity were annotated (yes/no) alongside the corresponding qNPA data for reference.At the conclusion of each treatment period, hepatocyte cultures (96-well) were washed with 1 volume of HBSS, lysed by addition of 25 ul ArrayPlate lysis buffer (HTG, Tucson, AZ), and 70 ul/well of Denaturation Oil, denatured by incubation at 95C for 10 min, and frozen at approximately -70C until analysis by nuclease protection assay (qNPA) (Roberts et al., 2007). For qNPA analysis, cell lysates were thawed at 50C for approximately 30 min, qNPA probes were added, and samples were incubated at 95C for 10 min to begin the detection process by denaturing the target RNA, dissociating the duplexes and secondary structure hybridization. At the conclusion of the hybridization period, S1 nuclease reagent was added to each sample to digest all nonprotected nucleotides at 50C for 60-90 min. […]
Take `N#CSCSC#N`: the compound was called inactive.

As for `CCOP(=O)(SC(C)CC)N1CCSC1=O` (configuration not stated), the result was inactive. The same measure, in the same setting: the value for `COP(=O)(OC)OC(Br)C(Cl)(Cl)Br` (configuration not stated) was “inactive”; that for `CC1=NNC(=O)N(/N=C/c2cccnc2)C1` was “inactive”; that for `O=c1ccc(=O)[nH][nH]1` was “inactive”. Still for that read-out and setting: the entry for `COc1ccc(C(=CC(=O)N2CCOCC2)c2ccc(Cl)cc2)cc1OC` is “inactive”; for `CCOP(=O)(NC(C)C)Oc1ccc(SC)c(C)c1` (configuration not stated) it is “inactive”; for `CCCSP(=O)(OCC)Oc1ccc(Br)cc1Cl` (configuration not stated) it is “inactive”. Still for that read-out and setting: the value for `CC(COc1ccc(Oc2ccccc2)cc1)Oc1ccccn1` (configuration not stated) was “inactive”; that for `CCCOCC(=Nc1ccc(Cl)cc1C(F)(F)F)n1ccnc1` was “inactive”. As to `CCc1cnc(C2=NC(C)(C(C)C)C(=O)N2)c(C(=O)O)c1` (configuration not stated), the call was inactive. As for `CC[C@H](C)[C@H]1O[C@]2(C=C[C@@H]1C)C[C@@H]1C[C@@H](C/C=C(\C)[C@@H](O[C@H]3C[C@H](OC)[C@@H](O[C@H]4C[C@H](OC)[C@@H](NC)[C@H](C)O4)[C@H](C)O3)[C@@H](C)/C=C/C=C3\CO[C@@H]4[C@H](O)C(C)=C[C@@H](C(=O)O1)[C@]34O)O2`, the AC50 was 30.7 µM (active). On to `CCC(CC)Nc1c([N+](=O)[O-])cc(C)c(C)c1[N+](=O)[O-]`, for which the call was inactive. Same read-out and setting: the value for `C=C(C)[C@H]1Cc2c(ccc3c2O[C@@H]2COc4cc(OC)c(OC)cc4[C@@H]2C3=O)O1` was “inactive”; that for `COP(=O)(OC)C(O)C(Cl)(Cl)Cl` (configuration not stated) was “inactive”. For `CCOP(=S)(OCC)OC(Cl)C(Cl)(Cl)Cl` (configuration not stated), the call was inactive. Regarding `Cc1nn(-c2cc(NS(C)(=O)=O)c(Cl)cc2Cl)c(=O)n1C(F)F`, the compound was called inactive. With `CCC(=NOC/C=C/Cl)C1=C(O)CC(C2CCOCC2)CC1=O` (configuration not stated), the compound was classed as inactive. Still for that read-out and setting: the entry for `CCOP(=S)(OCC)Oc1cc(C)nc(C(C)C)n1` is “inactive”; for `CC(C)N(C(=O)SCC(Cl)=C(Cl)Cl)C(C)C` it is “inactive”. Still for that read-out and setting: the value for `CNC(=O)ON=C(SC)C(=O)N(C)C` was “inactive”; that for `O=[N+]([O-])c1cc(C(F)(F)F)c(Cl)c([N+](=O)[O-])c1Nc1ncc(C(F)(F)F)cc1Cl` was “inactive”; that for `C#CCC1=C(C)C(OC(=O)C2C(C=C(C)C)C2(C)C)CC1=O` (configuration not stated) was “inactive”. For the compound `Cc1ccn2nc(S(=O)(=O)Nc3c(F)cccc3F)nc2n1`, the compound was classed as inactive. In the case of `CCc1cccc(CC)c1N(COC)C(=O)CCl`, the compound was classed as inactive. Regarding `CC(=NC#N)N(C)Cc1ccc(Cl)nc1`, the call was inactive. The same measure, in the same setting: the entry for `CSc1nc(NC(C)C)nc(NC(C)C)n1` is “inactive”. On the same count and under the same terms, the value for `CCCCOC(=O)c1ccccc1C(=O)O` was “inactive”. Same read-out and setting: the entry for `S=C1NCCN1` is “inactive”; for `CCCSP(=O)(OCC)SCCC` it is “inactive”. Consider `CCOP(=O)(OCC)Oc1cc(C)nc(C(C)C)n1`, for which the compound was classed as inactive. Still for that read-out and setting: the value for `CCOP(=S)(Oc1cnc(C(C)(C)C)nc1)OC(C)C` (configuration not stated) was “inactive”; that for `CON=C(C(=O)OC)c1ccccc1CON=C(C)c1cccc(C(F)(F)F)c1` was “inactive”; that for `CSc1nnc(C(C)(C)C)c(=O)n1N` was “inactive”. Same read-out and setting: the value for `COP(=O)(NC(C)=O)SC` (configuration not stated) was “inactive”; that for `CCCOc1nn(C(=O)NS(=O)(=O)c2ccccc2C(=O)OC)c(=O)n1C` was “inactive”; that for `C[Si](Cn1cncn1)(c1ccc(F)cc1)c1ccc(F)cc1` was “inactive”.

Source of the values: PubChem BioAssay (EPA / NIEHS).
